A short description of assay [1]: E. coli DRC41 culture turbidity changes, primary screen, E. coli filamentation inducer project, strain DRC41, OD650, 48 h (AID 1152).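 Further: E. coli MC1000 strain DRC41 lacking acrAB efflux pump and sulA.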 The note with it: E. coli DRC41 (acrAB sulA), higher = more signal, called active from +8 up or from −8 down.
Assay [2] is described as follows: small-molecule binders of probe aLefty1, primary screen, biochemical, small-molecule microarray, 635/667 nm fluorescence (AID 1153).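 Further: score merges spot fluorescence with signal-to-noise ratio from the scanned slide images.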 The note with it: higher = more signal.
Assay [3] is described as follows: PSAC antagonists in infected red cells, primary screen, cell-based, P. falciparum Indochina, OD700, 1 h (AID 1154). The note with it: P. falciparum Indochina infected RBC osmotic lysis, higher = more signal, called active from +8 up or from −8 down.
Assay [4] is described as follows: PSAC antagonists in infected red cells, primary screen, cell-based, P. falciparum Indochina, OD700, 2 h (AID 1155).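 Further: lysis reports solute entry through the parasite surface anion channel PSAC; channel blockers reduce lysis of infected cells.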 The note with it: P. falciparum Indochina infected erythrocytes, osmotic lysis OD700; higher = more signal, called active from +8 up or from −8 down.
Assay [5] can be described thus: osmotic lysis modulators in infected erythrocytes, primary screen, PSAC antagonist project, cell-based, P. falciparum Indochina, OD700, 3 h (AID 1156). The note with it: higher = more signal, called active from +8 up or from −8 down.
Assay [6] is described as follows: PSAC antagonists in infected red cells, primary screen, cell-based, P. falciparum Indochina, OD700, 18 h (AID 1157). The note with it: P. falciparum Indochina infected erythrocytes, osmotic lysis OD700, 18 h; higher = more signal, called active from +8 up or from −8 down.
The nature of assay [7]: modulators of S6 phosphorylation in cells, primary screen, cell-based, A549, cytoblot, luminescence, serum-stimulated (AID 1158).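 Further: serum-stimulated A549 lung adenocarcinoma cells; signal is phosphorylated S6 detected by cytoblot immunostaining with HRP secondary.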 The note with it: A549 phospho-S6 cytoblot, 5 h, higher = more signal.
Assay [8] concerns the target NADPH oxidase 2 (Homo sapiens) (UniProt P04839). Briefly: NOX2-dependent H2O2 signal modulators, primary screen, NOX inhibitor project, cell-based, HEK293-NOX2, PMA-stimulated, Amplex Red fluorescence (AID 1159). Further: test concentration not given here. The note with it: 45 min, higher = more signal, called active from +8 up or from −8 down.
Assay [9] concerns the target NADPH oxidase 4 (Homo sapiens) (UniProt Q9NPH5). Put plainly: NOX4-dependent H2O2 signal modulators, primary screen, NOX inhibitor project, cell-based, HEK293-NOX4, tetracycline-induced, Amplex Red fluorescence (AID 1160). The note with it: 45 min, higher = more signal, called active from +8 up or from −8 down.
Assay [10] concerns the target NADPH oxidase 5 (Homo sapiens) (UniProt Q96PH1). Briefly: NOX5-dependent H2O2 signal modulators, primary screen, NOX inhibitor project, cell-based, HEK293-NOX5, Amplex Red fluorescence (AID 1161). The note with it: HEK293-NOX5, ionomycin, 45 min, higher = more signal.

Each structure is given as a SMILES string. The source made the active and inactive calls.

Sequence of NADPH oxidase 2 (Homo sapiens) (P04839 whole entry, looked up): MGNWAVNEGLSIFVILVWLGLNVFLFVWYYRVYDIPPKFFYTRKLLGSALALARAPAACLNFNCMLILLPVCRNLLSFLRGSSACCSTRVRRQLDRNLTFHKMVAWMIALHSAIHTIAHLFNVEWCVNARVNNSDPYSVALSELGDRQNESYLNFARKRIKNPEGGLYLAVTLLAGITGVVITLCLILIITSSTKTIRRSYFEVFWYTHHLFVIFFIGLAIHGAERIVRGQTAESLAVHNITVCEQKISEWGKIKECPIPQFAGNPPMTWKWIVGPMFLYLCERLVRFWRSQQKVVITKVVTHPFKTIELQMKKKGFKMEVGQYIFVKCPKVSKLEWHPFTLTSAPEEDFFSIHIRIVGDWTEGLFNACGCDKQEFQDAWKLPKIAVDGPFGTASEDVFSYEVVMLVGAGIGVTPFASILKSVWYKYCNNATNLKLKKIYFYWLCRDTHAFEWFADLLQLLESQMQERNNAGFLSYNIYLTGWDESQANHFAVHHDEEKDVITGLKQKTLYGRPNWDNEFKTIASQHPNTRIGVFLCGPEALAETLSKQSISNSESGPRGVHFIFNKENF
Sequence of NADPH oxidase 4 (Homo sapiens) (Q9NPH5 whole entry, looked up): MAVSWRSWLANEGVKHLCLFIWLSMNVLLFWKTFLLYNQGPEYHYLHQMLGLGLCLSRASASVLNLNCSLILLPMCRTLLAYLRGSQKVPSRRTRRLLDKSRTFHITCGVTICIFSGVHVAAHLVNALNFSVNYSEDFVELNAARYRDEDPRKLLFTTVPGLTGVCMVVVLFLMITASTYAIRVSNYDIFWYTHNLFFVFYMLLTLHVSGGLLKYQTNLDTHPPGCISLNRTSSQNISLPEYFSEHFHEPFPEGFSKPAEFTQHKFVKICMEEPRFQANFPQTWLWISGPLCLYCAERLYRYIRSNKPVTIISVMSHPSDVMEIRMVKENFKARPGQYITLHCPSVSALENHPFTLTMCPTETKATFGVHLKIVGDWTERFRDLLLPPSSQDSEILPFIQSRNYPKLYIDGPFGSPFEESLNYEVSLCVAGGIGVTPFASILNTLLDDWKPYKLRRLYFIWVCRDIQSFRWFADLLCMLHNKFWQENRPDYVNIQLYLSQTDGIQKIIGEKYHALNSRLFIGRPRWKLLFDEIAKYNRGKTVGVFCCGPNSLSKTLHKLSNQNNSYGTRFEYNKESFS
Sequence of NADPH oxidase 5 (Homo sapiens) (Q96PH1 whole entry, looked up): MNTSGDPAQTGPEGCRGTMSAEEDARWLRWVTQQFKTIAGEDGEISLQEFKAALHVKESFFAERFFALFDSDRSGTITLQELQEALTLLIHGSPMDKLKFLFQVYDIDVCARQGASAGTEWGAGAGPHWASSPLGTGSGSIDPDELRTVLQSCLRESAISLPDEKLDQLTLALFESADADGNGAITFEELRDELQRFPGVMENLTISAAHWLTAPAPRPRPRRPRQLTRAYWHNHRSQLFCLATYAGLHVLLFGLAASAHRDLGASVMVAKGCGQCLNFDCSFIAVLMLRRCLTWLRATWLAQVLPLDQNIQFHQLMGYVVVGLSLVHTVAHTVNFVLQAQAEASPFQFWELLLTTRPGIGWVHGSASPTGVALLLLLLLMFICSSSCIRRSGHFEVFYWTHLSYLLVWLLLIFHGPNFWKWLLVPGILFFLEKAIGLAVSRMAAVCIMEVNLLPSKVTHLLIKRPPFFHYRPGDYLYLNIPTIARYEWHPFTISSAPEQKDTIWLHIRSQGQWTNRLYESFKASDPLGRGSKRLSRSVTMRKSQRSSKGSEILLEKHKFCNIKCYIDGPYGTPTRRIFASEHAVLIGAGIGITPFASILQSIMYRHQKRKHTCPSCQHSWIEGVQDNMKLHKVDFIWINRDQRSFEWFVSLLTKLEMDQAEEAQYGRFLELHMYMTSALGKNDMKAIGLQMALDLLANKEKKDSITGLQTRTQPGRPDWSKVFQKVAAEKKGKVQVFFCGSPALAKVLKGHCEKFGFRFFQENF

With `O=C1C[C@@](C(=O)NC2CC2)(c2ccc([N+](=O)[O-])cc2)[C@@H](c2ccc(CO)cc2I)N1C1CCCCC1`, the z-score is -0.178 (inactive) in assay [1]; 16.5 (active) in assay [3]; 2.28 (inactive) in assay [4]; 3.03 (inactive) in [5]; 0.797 (inactive) in assay [6]; -0.552 in assay [7]. For the same compound, the z-score in assay [8] was 1.37 (inactive); in assay [9], 0.666 (inactive); in assay [10], 2.04. In addition, the composite z-score in assay [2] was -0.034.

For `COc1ccc(C(=O)Nc2ccc(CN3C(=O)[C@]4(O[C@H](CCO)[C@@H]([Si](C)(C)c5ccc(OC)cc5)[C@@H]4C)c4ccccc43)cc2)cc1`, the z-score in assay [1] was -1.37 (inactive); in assay [3] it was 5.29 (inactive); in assay [4] it was 2.11 (inactive); in assay [5], -0.205 (inactive); in assay [6], 2.12 (inactive); in assay [7], -1.38. For the same compound, the z-score in [8] was -6.37 (inactive); in [9], -2.55 (inactive); in assay [10], -1.54. For the same compound, the composite z-score in assay [2] came out at 0.199.

Regarding `COC(=O)C[C@H]1O[C@]2(C(=O)N(C)c3ccccc32)[C@@H](C)[C@@H]1[Si](C)(C)F`, the z-score in assay [1] is 2.91 (inactive); in assay [3], -0.0899 (inactive); in [4] it was -0.562 (inactive); in assay [5], -0.338 (inactive); in assay [6] it was -2.12 (inactive); in [7], 1.26. Further, the z-score in [8] is -0.771 (inactive); in assay [9], 0.555 (inactive); in assay [10], 1.45. For the same compound, the composite z-score in assay [2] was 0.0982.

Take `C=C(CC1([C@@H](NP(=O)(c2ccccc2)c2ccccc2)[C@H]2C[C@@H]2CCCC)CC1)c1ccccc1`: the z-score is -1.67 (inactive) in assay [1]; 0.579 (inactive) in assay [3]; 0.495 (inactive) in assay [4]; 2.62 (inactive) in [5]; 0.935 (inactive) in [6]; 0.534 in assay [7]. The z-score in assay [8] was -0.538 (inactive); in [9], -0.988 (inactive); in assay [10] it was -2.95. This compound returned a composite z-score in [2] of 0.568.

Regarding `C=CCC(OC(C)=O)[C@@H]1[C@@H](N(Cc2cccc3ccccc23)C(=O)c2ccc(-c3ccccc3)cc2)c2cc(OCCCO)ccc2N1C(=O)c1ccc2ccccc2c1` (stereo not given in full), the z-score was -0.495 (inactive) in [1]; 0.135 (inactive) in assay [3]; 0.396 (inactive) in assay [4]; -0.182 (inactive) in assay [5]; 0.0644 (inactive) in assay [6]; 0.174 in assay [7]. Further, the figures for the z-score in assay [8], in assay [9] and in assay [10] were -0.608 (inactive), 0.624 (inactive) and -0.535, respectively. The compound also gave a composite z-score in [2] of 0.0153.

For the compound `COCCOC(=O)N1C(=O)[C@@]2(c3cc(C#CC4(O)CCCCCC4)ccc31)[C@H](c1ccc(OCCO)cc1)N1[C@H](c3ccccc3)[C@H](c3ccccc3)OC(=O)[C@H]1[C@@H]2C(=O)N1CCN(c2ncccn2)CC1`, the z-score in [1] was -0.393 (inactive); in [3], 7.73 (inactive); in [4] it was 2.47 (inactive); in assay [5] it was 0.493 (inactive); in [6] it was 1.12 (inactive); in assay [7] it was -0.537. Besides, the z-score in assay [8] is 1.61 (inactive); in [9], 0.854 (inactive); in assay [10] it was 1.83. For the same compound, the composite z-score in assay [2] amounted to 0.813.

In the case of `C=C(C)[C@@H]1CC=C(C(O)C2C=CC3C(=O)N(C)C(=O)C3N2Nc2ccccc2)CC1` (stereo not given in full), the z-score in assay [1] was -1.54 (inactive); in assay [3] it was 1.89 (inactive); in [4] it was 0.344 (inactive); in assay [5], 0.683 (inactive); in [6], 1.59 (inactive); in assay [7], -0.549. In addition, the z-score in assay [8] was -1.1 (inactive); in assay [9], -2.76 (inactive); in assay [10] it was -2.23. Also, in [2], the composite z-score is 0.42.

With `COC(=O)[C@@]1(Cc2ccc(OC)cc2)[C@H]2c3cc(C(=O)N4CCCC4)n(Cc4ccc(C)c(F)c4F)c3C[C@H]2CN1C(=O)c1ccccc1`, the z-score in assay [1] is -0.548 (inactive); in [3] it was 3.76 (inactive); in assay [4], 0.233 (inactive); in assay [5], 0.894 (inactive); in [6] it was 1.08 (inactive); in assay [7], 0.105. Moreover, the z-score in [8] is 0.705 (inactive); in [9] it was 1.23 (inactive); in [10], -3.41. Besides, the composite z-score in [2] was found to be 0.378.

In the case of `CCOC(=O)C1=C[C@@H](C(C)(C)C)N(S(=O)(=O)c2ccc(C)cc2)[C@H]1c1ccc(F)cc1`, the z-score is -1.68 (inactive) in assay [1]; 0.957 (inactive) in assay [3]; 0.716 (inactive) in assay [4]; -0.862 (inactive) in assay [5]; 0.634 (inactive) in assay [6]; -0.827 in assay [7]. For the same compound, the z-score in [8] is -0.829 (inactive); in assay [9], -0.217 (inactive); in assay [10] it was 0.821. For the same compound, in assay [2], the composite z-score was -0.0162.

For `CCCC#C[Si](O[C@H](CC)c1cn(Cc2cccc(Cl)c2)nn1)(C(C)C)C(C)C`, the z-score was 1.68 (inactive) in assay [1]; 0.131 (inactive) in assay [3]; 0.659 (inactive) in assay [4]; -0.871 (inactive) in assay [5]; 0.283 (inactive) in [6]; -0.131 in assay [7]. The z-score is 0.041 (inactive) in assay [8], 0.076 (inactive) in [9] and 0.842 in assay [10]. The compound further registered a composite z-score in assay [2] of 0.171.

Turning to `NCCCCCNC(=O)[C@@H]1C[C@@H]2C(=O)N[C@@H](Cc3ccccc3)C(=O)N2[C@@H]1c1ccc(O)cc1`, the z-score was -1.16 (inactive) in assay [1]; 1.24 (inactive) in assay [3]; 0.24 (inactive) in assay [4]; -0.648 (inactive) in [5]; -0.116 (inactive) in assay [6]; -0.358 in assay [7]. Moreover, the z-score was 0.713 (inactive) in assay [8], 0.539 (inactive) in [9] and -0.657 in assay [10]. Moreover, in [2], the composite z-score was found to be 0.176.

For `CO[C@H]1O[C@H](CO)[C@@H](OC(=O)Nc2ccccc2)[C@H](OC(=O)Nc2ccccc2)[C@@H]1OC(=O)Nc1ccccc1`, the z-score is -0.24 (inactive) in [1]; 6.99 (inactive) in assay [3]; 1.35 (inactive) in [4]; 0.111 (inactive) in assay [5]; 1.18 (inactive) in assay [6]; 0.725 in [7]. For the same compound, the z-score in assay [8] was -3.38 (inactive); in assay [9], -0.394 (inactive); in [10], -1.13. For the same compound, the composite z-score in assay [2] is -0.369.

On to `CCOC(=O)C[C@H]1[C@H](OC(=O)c2ccccc2-c2ccccc2)[C@@H](NC(=O)CC(C)C)c2cc(OCCCO)ccc2N1C(=O)Cc1ccc(OC)cc1`, for which the z-score in [1] is -0.892 (inactive); in assay [3], 2.71 (inactive); in assay [4], 0.317 (inactive); in assay [5], 0.587 (inactive); in [6] it was 0.207 (inactive); in assay [7], 0.633. Also, the z-score in [8] is -0.234 (inactive); in assay [9], 1.21 (inactive); in assay [10], -0.33. The compound also gave a composite z-score in [2] of -0.0094.

The record behind these values is PubChem BioAssay.
